Gal4-VP16 FLuc – VP16 counterscreen qHTS for inhibitors of ROR gamma transcriptional activity. Potency, µM (series often up to 53.6 µM), inactives show at the highest dose activity, negative = inhibition, actives largely listed as inhibitors. 3.5% of 310,000 active. Drosophila S2 Gal4-VP16 UAS-luciferase, luminescence, 20 h;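 further: Gal4-VP16 expression switched on by copper sulfate through the metallothionein promoter; nearly all actives have a fitted effect of over 50% in size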
ELG1 repair inh – qHTS screen for small molecules that inhibit ELG1-dependent DNA repair in human embryonic kidney (HEK293T) cells expressing luciferase-tagged ELG1 | HEK293T ELG1-luciferase reporter, luminescence, 16 h; DNA damage induced by 5-fluorouridine | Potency, µM (top dose mostly 46.1 µM), without a hit: at the highest dose activity change, negative = inhibition, hits mostly inhibitors | 2.3% of 330,000 active; further: nearly all actives have a fitted effect of over 55% in size
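Reporter activity after DNA damage by 5-fluorouridine is monitored. Compound-treated cells incubate 16 hr at 37 °C, then ONE-Glo is added for 30 min before luminescence reading.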
RORg inh – qHTS for inhibitors of ROR gamma transcriptional activity; Drosophila S2 Gal4-RORgamma UAS-luciferase reporter, 20 h; Potency, µM (top dose mostly 53.6 µM), without a hit: at the top dose activity change, negative = inhibition, usual class: inhibitors; 5.4% of 310,000 active; AID 2551, 2010; further: nearly all actives have a fitted effect of over 60% in size
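Luciferase reporter read in Schneider cells carrying Gal4-RORγ (mouse) and UAS-Photinus luciferase; cells given compound 1 h before 700 uM copper sulfate induction, then incubated 20 h at ambient temperature.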
DT40 TDP1 no CPT – qHTS for Inhibitors of human tyrosyl-DNA phosphodiesterase 1 (TDP1): qHTS in cells in absence of CPT | DT40 Tdp1-/- hTDP1 cells, no CPT, ATP luminescence, 48 h | Potency, µM (doses to about 46.2 µM), for the others: at the highest dose activity change, negative = growth inhibition, actives largely listed as inhibitors | 15% of 420,000 active; further: nearly all actives have a fitted effect of over 55% in size
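No-CPT arm: Tdp1-/-;hTDP1 DT40 cells (400/well) plus compounds, incubated ≥48 hr at 37 °C. Readout CellTiter-Glo luminescence.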
DT40 TDP1 CPT – qHTS for Inhibitors of human tyrosyl-DNA phosphodiesterase 1 (TDP1): qHTS in cells in presence of CPT | chicken DT40 Tdp1-/-;hTDP1 cells + 20 nM CPT, ATP luminescence, 48 h | Potency, µM (series often up to 46.2 µM), for inactives: top-dose activity change, negative = growth inhibition, most hits filed as inhibitors | 12% of 420,000 active; further: nearly all actives have a fitted effect of over 55% in size
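Cell growth measured by CellTiter-Glo luminescence after a minimum 48 h, 37 C compound exposure with 20 nM CPT in Tdp1-knockout DT40 cells stably expressing hTDP1, seeded 400/well; qHTS titration format.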
ALOX12 inh – Primary qHTS assay for inhibitors of human arachidonate 12S-lipoxygenase (ALOX12): Round 2 | Polyunsaturated fatty acid lipoxygenase ALOX12 (Homo sapiens), P18054 | purified 12hLO, xylenol orange hydroperoxide absorbance | Potency, µM (highest dose often 108 µM), for the others: at the top dose activity change, negative = inhibition, hits mostly inhibitors | 1.1% of 580,000 active | AID 1671190, 2021
Target sequence (P18054 whole entry, looked up): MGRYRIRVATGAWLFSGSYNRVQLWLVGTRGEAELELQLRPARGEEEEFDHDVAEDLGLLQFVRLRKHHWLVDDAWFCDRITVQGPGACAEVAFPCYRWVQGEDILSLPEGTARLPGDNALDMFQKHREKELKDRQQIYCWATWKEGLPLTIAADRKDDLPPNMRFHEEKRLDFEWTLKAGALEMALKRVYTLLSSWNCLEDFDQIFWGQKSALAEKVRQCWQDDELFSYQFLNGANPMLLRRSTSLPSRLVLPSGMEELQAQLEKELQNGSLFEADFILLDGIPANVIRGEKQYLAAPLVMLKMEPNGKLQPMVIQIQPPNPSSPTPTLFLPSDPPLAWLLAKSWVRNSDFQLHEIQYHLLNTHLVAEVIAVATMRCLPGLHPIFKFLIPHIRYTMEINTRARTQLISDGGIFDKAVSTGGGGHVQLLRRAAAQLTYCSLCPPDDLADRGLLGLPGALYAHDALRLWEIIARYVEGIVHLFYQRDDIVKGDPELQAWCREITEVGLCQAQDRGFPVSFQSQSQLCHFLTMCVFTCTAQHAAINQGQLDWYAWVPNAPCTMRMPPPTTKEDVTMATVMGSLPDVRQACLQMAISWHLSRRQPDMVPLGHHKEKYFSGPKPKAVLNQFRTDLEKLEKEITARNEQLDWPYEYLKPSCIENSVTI
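Purified human 12hLO at 150 nM in 25 mM Hepes, 0.01% Triton X-100, pH 7.0, preincubated 15 min at room temperature with compound. Reaction started with 40 uM arachidonic acid, 30 min at room temperature. Hydroperoxide measured by Fe-xylenol orange, 573/405 nm absorbance ratio.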
An asterisk follows results filed as active; ? = inconclusive; . = no result shown; [ ] = another dose, or the depositor's remark. Sampled rows, rich in hits. Any-hit rate of the full collection: about 15%. The call rests on the fitted dose curve; in most records, active means well fitted curve in the direction sought with a large enough effect; inconclusive means small, poorly fitted or top-dose-only effect, or another doubt; inactive means no such curve, though single readings can be large; an effect the other way counts as inactive or inconclusive. On the % scale 0 is the no-effect control and ±100 the full control effect; potency means the concentration at half of the fitted maximal effect.

SMILES	Gal4-VP16 FLuc	ELG1 repair inh	RORg inh	DT40 TDP1 no CPT	DT40 TDP1 CPT	ALOX12 inh
O=[N+]([O-])c1ccc(N2CCCC2)cc1N/N=C1\CN2CCC1CC2	-19.3%	?	21.9%	20.6µM*	?	-28.9%
COc1ccc(C(=O)C2CCCN(Cc3ccon3)C2)c(OC)c1 (stereo unspecified)	6.9%	2.5%	-2.7%	?	?	2.3%
Cn1nc(C2CCCNC2)n(C2CCCC2)c1=O (stereo unspecified)	.	.	.	.	.	43.9%
O=C1OCC2(CCN(Cc3ccn[nH]3)C2)N1c1ccncc1 (stereo unspecified)	.	.	.	.	.	91.7%[176 µM]
O=C(Nc1ccc2nc(-c3cccs3)c(-c3cccs3)nc2c1)NC1CC1	?	?	?	17.8µM*	?	?
O=C(N/N=C/c1c(O)n(C2CCCCC2)c(=S)[nH]c1=O)c1ccccc1	?	?	5.62µM*	?	?	?
COC[C@H]1C[C@@H](NC2CCC2)[C@H](O)[C@@H]1O	.	.	.	.	.	0.7%[176 µM]
CCOc1ccccc1NC(=O)c1cccn(Cc2ccccc2C)c1=O	.	.	.	0.7%	-2.4%	-5.5%
COc1ccc(-c2nn(CCC#N)cc2C(=O)NCc2ccccc2)cc1[N+](=O)[O-]	-1.5%	2.6%	17.1%	15.5%	0.9%	-13.5%
CC1CCCC(C)N1c1nnc(NC(=O)Cn2c(=O)oc3ccccc32)s1 (stereo unspecified)	14.1µM*	6.2%	?	13µM*	-20.2%	-10.5%
CCN(CC)c1ccc(N=Cc2c(O)n(-c3ccc(Cl)cc3)c(=O)[nH]c2=O)cc1	-3.2%	1.4%	0.0%	?	20.6µM*	0.0%
CN1CCN2C(=O)N(c3ccccc3)C[C@H]2C1	.	.	.	.	.	45.4%[176 µM]
O=C(Nc1ccc2n(c1=O)C[C@H]1C[C@@H]2CN(C(=O)c2ccccc2)C1)NC1CCCCC1	.	.	.	.	.	4.5%[176 µM]
COc1cccc(C(=O)CCN[C@@H](C)[C@H](O)c2ccccc2)c1	.	.	.	23.7µM*	13.3µM*	.
CC(=O)N1CCC(C(=O)N2CCC3(CC2)c2nccn2-c2ccccc2CN3C)CC1	.	.	.	.	.	18.3%
CC1CN(c2ccccc2)NC1=O (stereo unspecified)	-2.8%	-12.5%	-6.3%	?	13µM*	28.2µM*
COc1ccc(OCC(=O)N2CCCC(N3CCN(c4ccccc4C)CC3)C2)cc1 (stereo unspecified)	-4.4%	?	?	20.6µM*	16.4µM*	-5.0%
CCn1ccnc1CN1CCCC(C(=O)c2cc(Cl)ccc2OC)C1 (stereo unspecified)	-27.1%	9.5%	21.2%	?	?	-2.5%
CC(C)c1ccc2c(c1)C(N1CCNCC1)Cc1ccc(F)cc1S2 (stereo unspecified)	.	.	.	25.9µM*	?	?
COc1cc2cc(c1Cl)N(C)C(=O)CC(OC(=O)C(C)N(C)C(C)=O)C1(C)OC1C(C)C1CC(O)(NC(=O)O1)C(OC)C=CC=C(C)C2 (stereo unspecified)	.	.	.	0.13µM*	0.0461µM*	0.4%
